Source: PubChem BioAssay AID1159580 (chemical genetic matrix, 2015)
Where “and” joins values, the source holds several entries; their conditions need not be identical. Equal entries are not always repeated. Screen size: about 5,500 compounds; about 2,000 (36%) were called active. Roughly 18% stayed inconclusive and do not appear here. Cut-off read from the data, not from the text of the source: active = normalized growth mostly below about 0.91 (no sharp cut-off); inconclusive = no clear call, values can overlap the other calls; inactive = mostly above about 0.92. This is one part of the list.

Experiment: chemical genetic growth profiling, strain panel (AID 1159580);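 note: tested at 20 µM; growth read once vehicle control cultures reached saturation at 30 °C; 1 = growth at the plate median or of vehicle wells; lower values mean less growth of the strain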
Conditions: growth OD

Measured: normalized growth

CCOC(=O)C(C)(C)Oc1ccc(Cl)cc1
inactive: S. cerevisiae deletion strains, locus YJR075W, strain HOC1, stronger effect = lower value 1.01 and 0.998 | S. cerevisiae deletion strains, locus YKL009W, strain mrt4, stronger effect = lower value 1.02 | S. cerevisiae deletion strains, locus YKL068W, stronger effect = lower value 1 | S. cerevisiae deletion strains, locus YKL085W, strain MDH1 (second series), stronger effect = lower value 1.01 | S. cerevisiae deletion strains, locus YKL085W, strain MDH1, stronger effect = lower value 1.01 | S. cerevisiae deletion strains, locus YKL160W, strain elf1, stronger effect = lower value 0.98 | S. cerevisiae deletion strains, locus YKL190W, strain CNB1, stronger effect = lower value 1.01 | S. cerevisiae deletion strains, locus YKR001C, strain vps1, stronger effect = lower value 0.975 | S. cerevisiae deletion strains, locus YKR026C, strain gcn3, stronger effect = lower value 0.974 | S. cerevisiae deletion strains, locus YKR091W, strain srl3, stronger effect = lower value 0.978 | S. cerevisiae deletion strains, locus YLL001W, strain dnm1, stronger effect = lower value 0.987 | S. cerevisiae deletion strains, locus YLL026W, stronger effect = lower value 0.97 | S. cerevisiae deletion strains, locus YLL041C, strain sdh2, stronger effect = lower value 0.983 | S. cerevisiae deletion strains, locus YLR027C, strain aat2, stronger effect = lower value 0.994 | S. cerevisiae deletion strains, locus YLR039C, strain RIC1, stronger effect = lower value 0.986 | S. cerevisiae deletion strains, locus YLR058C, strain SHM2, stronger effect = lower value 1.01 | S. cerevisiae deletion strains, locus YLR102C, strain apc9, stronger effect = lower value 0.996 | S. cerevisiae deletion strains, locus YLR113W, strain HOG1, stronger effect = lower value 0.943 | S. cerevisiae deletion strains, locus YLR221C, strain rsa3, stronger effect = lower value 0.985 | S. cerevisiae deletion strains, locus YLR258W, strain gsy2, stronger effect = lower value 0.986 | S. cerevisiae deletion strains, locus YLR262C, strain YPT6 (second series), stronger effect = lower value 0.965 | S. cerevisiae deletion strains, locus YLR262C, strain YPT6, stronger effect = lower value 0.985 | S. cerevisiae deletion strains, locus YLR268W, strain sec22, stronger effect = lower value 1 | S. cerevisiae deletion strains, locus YLR320W, strain mms22, stronger effect = lower value 0.944 | S. cerevisiae deletion strains, locus YLR330W, strain CHS5, stronger effect = lower value 1 | S. cerevisiae deletion strains, locus YLR342W, strain FKS1 (second series), stronger effect = lower value 0.988 | S. cerevisiae deletion strains, locus YLR342W, strain FKS1, stronger effect = lower value 0.981 | S. cerevisiae deletion strains, locus YLR357W, strain rsc2, stronger effect = lower value 1 | S. cerevisiae deletion strains, locus YLR370C, strain arc18, stronger effect = lower value 0.983 | S. cerevisiae deletion strains, locus YLR371W, strain rom2, stronger effect = lower value 0.971 | S. cerevisiae deletion strains, locus YLR384C, strain iki3, stronger effect = lower value 0.969 | S. cerevisiae deletion strains, locus YLR418C, strain cdc73, stronger effect = lower value 0.985 | S. cerevisiae deletion strains, locus YML016C, strain PPZ1, stronger effect = lower value 1 | S. cerevisiae deletion strains, locus YML032C, strain rad52, stronger effect = lower value 0.992 | S. cerevisiae deletion strains, locus YML120C, strain ndi1, stronger effect = lower value 0.986 | S. cerevisiae deletion strains, locus YML124C, strain tub3, stronger effect = lower value 0.998 | S. cerevisiae deletion strains, locus YMR058W, strain fet3, stronger effect = lower value 0.987 | S. cerevisiae deletion strains, locus YMR078C, strain ctf18, stronger effect = lower value 0.999 | S. cerevisiae deletion strains, locus YMR125W, strain sto1, stronger effect = lower value 0.963 | S. cerevisiae deletion strains, locus YMR129W, stronger effect = lower value 0.994 | S. cerevisiae deletion strains, locus YMR205C, strain PFK2, stronger effect = lower value 0.934 | S. cerevisiae deletion strains, locus YMR223W, strain ubp8, stronger effect = lower value 0.996 | S. cerevisiae deletion strains, locus YMR231W, strain pep5, stronger effect = lower value 0.983 | S. cerevisiae deletion strains, locus YMR307W, strain GAS1, stronger effect = lower value 0.996 | S. cerevisiae deletion strains, locus YNL067W, strain RPL9B, stronger effect = lower value 1.01 | S. cerevisiae deletion strains, locus YNL071W, strain lat1, stronger effect = lower value 0.98 | S. cerevisiae deletion strains, locus YNL128W, strain TEP1, stronger effect = lower value 1.01 | S. cerevisiae deletion strains, locus YNL175C, strain NOP13, stronger effect = lower value 1.01 | S. cerevisiae deletion strains, locus YNL183C, strain NPR1, stronger effect = lower value 0.933 | S. cerevisiae deletion strains, locus YNL197C, strain WHI3, stronger effect = lower value 1.01 | S. cerevisiae deletion strains, locus YNL209W, strain ssb2, stronger effect = lower value 0.992 | S. cerevisiae deletion strains, locus YNL224C, strain SQS1, stronger effect = lower value 0.991 | S. cerevisiae deletion strains, locus YNL233W, strain BNI4, stronger effect = lower value 0.999 | S. cerevisiae deletion strains, locus YNL248C, strain rpa49, stronger effect = lower value 0.979 | S. cerevisiae deletion strains, locus YNL250W, strain rad50, stronger effect = lower value 1.02 | S. cerevisiae deletion strains, locus YNL271C, strain bni1, stronger effect = lower value 0.997 | S. cerevisiae deletion strains, locus YNL298W, strain CLA4, stronger effect = lower value 1 | S. cerevisiae deletion strains, locus YNL307C, strain MCK1, stronger effect = lower value 1 | S. cerevisiae deletion strains, locus YNL322C, strain KRE1 (second series), stronger effect = lower value 0.973 | S. cerevisiae deletion strains, locus YNL322C, strain KRE1, stronger effect = lower value 1.01 and 1 | S. cerevisiae deletion strains, locus YNR049C, strain mso1, stronger effect = lower value 0.985 | S. cerevisiae deletion strains, locus YNR052C, strain pop2, stronger effect = lower value 1 | S. cerevisiae deletion strains, locus YOL006C, strain TOP1, stronger effect = lower value 1.01 | S. cerevisiae deletion strains, locus YOL012C, strain htz1 0.891 | S. cerevisiae deletion strains, locus YOL147C, strain pex11, stronger effect = lower value 0.988 | S. cerevisiae deletion strains, locus YOR001W, strain rrp6, stronger effect = lower value 0.976 | S. cerevisiae deletion strains, locus YOR061W, strain CKA2, stronger effect = lower value 1.01 | S. cerevisiae deletion strains, locus YOR069W, strain VPS5, stronger effect = lower value 1 | S. cerevisiae deletion strains, locus YOR070C, strain gyp1, stronger effect = lower value 0.995 | S. cerevisiae deletion strains, locus YOR080W, strain dia2, stronger effect = lower value 0.97 | S. cerevisiae deletion strains, locus YOR083W, strain WHI5 (second series), stronger effect = lower value 1.03 | S. cerevisiae deletion strains, locus YOR083W, strain WHI5, stronger effect = lower value 0.982 | S. cerevisiae deletion strains, locus YOR106W, strain vam3, stronger effect = lower value 0.999 | S. cerevisiae deletion strains, locus YOR136W, strain idh2, stronger effect = lower value 1 | S. cerevisiae deletion strains, locus YOR144C, strain elg1, stronger effect = lower value 0.995 | S. cerevisiae deletion strains, locus YOR184W, strain ser1, stronger effect = lower value 0.943 | S. cerevisiae deletion strains, locus YOR231W, strain MKK1, stronger effect = lower value 0.94 | S. cerevisiae deletion strains, locus YOR265W, strain rbl2, stronger effect = lower value 0.991 | S. cerevisiae deletion strains, locus YOR270C, strain vph1, stronger effect = lower value 0.987 | S. cerevisiae deletion strains, locus YOR290C, strain snf2, stronger effect = lower value 0.976 | S. cerevisiae deletion strains, locus YOR316C, strain cot1, stronger effect = lower value 0.997 | S. cerevisiae deletion strains, locus YPL051W, strain arl3, stronger effect = lower value 0.984 | S. cerevisiae deletion strains, locus YPL055C, strain LGE1, stronger effect = lower value 0.999 | S. cerevisiae deletion strains, locus YPL078C, strain atp4, stronger effect = lower value 0.985 | S. cerevisiae deletion strains, locus YPL106C, strain sse1, stronger effect = lower value 0.951 | S. cerevisiae deletion strains, locus YPL240C, strain hsp82, stronger effect = lower value 0.988 | S. cerevisiae deletion strains, locus YPL241C, strain CIN2, stronger effect = lower value 0.997 | S. cerevisiae deletion strains, locus YPL256C, strain CLN2, stronger effect = lower value 0.923 | S. cerevisiae deletion strains, locus YPR119W, strain clb2, stronger effect = lower value 0.993 | S. cerevisiae deletion strains, locus YPR141C, strain kar3, stronger effect = lower value 0.992 | S. cerevisiae deletion strains, locus YPR163C, strain tif3, stronger effect = lower value 0.995 | S. cerevisiae deletion strains, locus YPR167C, strain met16, stronger effect = lower value 1 | S. cerevisiae deletion strains, strain wtn01, stronger effect = lower value 0.993 | S. cerevisiae strains, strain wild type, stronger effect = lower value 1
